# The panel holds about 83,000 compounds, 20% with a hit somewhere; the sample as a whole holds those more often.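 Note: values are percent growth. 100 is the growth of untreated cells, values between 100 and 0 indicate rising inhibition; between -100 and 0 indicates cell death.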 A number with no mark means an inactive call. Active and inactive are the calls of the source. The calls were made as follows: active = growth percent below 10; inactive = the rest.
# Tested on: HL-60(TB) leukemia
# Assay: NCI-60 one-dose screen, 48 h (100 = growth as untreated, 0 = no growth, -100 = all killed)
# Conditions: 10 µM unless noted
row,Compound,growth
1,COC(=O)CCc1cc(O)c2c(c1)[C@@H](C(=O)OC)[C@H](c1ccc(O)c(O)c1)O2,9.9% (active)
2,O=C(O)c1ccc(NC(=O)c2ccc(-c3cccc([N+](=O)[O-])c3)o2)cc1,105%
3,COc1cc(C(=O)/C=C/c2cc(-c3ccc4c(c3)OCO4)n[nH]2)cc(OC)c1OC,-16.6% (active)
4,COc1ccc(C2NN=C3c4ccccc4CCC32)cc1 (configuration not stated),40.7%
5,Cc1ccc(N(CC(=O)Nc2ccc(S(=O)(=O)NC3CCN(C)CC3)cc2)S(=O)(=O)c2ccc(Cl)cc2)cc1,75.7%
6,CO[C@@]12C=C[C@@]34CCC(=O)N3c3ccccc3[C@@H](O1)C4C2,96.9%
7,c1ccc(-c2cc(-c3cc(-c4ccccc4)on3)no2)cc1,64%
8,COc1cc2c(cc1OCCCN1CCN(C(=S)SCCC(C#N)(c3ccccc3)c3ccccc3)CC1)N=C[C@@H]1CCCN1C2=O,0.178% (active)
9,COc1cc(C2c3cc4c(cc3C3OC(=O)C2C3CO)OCO4)cc(OC)c1OC (configuration not stated),-17.2% (active)
10,COc1ccc(C(c2cc(OC)c(OC)c(OC)c2)n2cncn2)cc1O (configuration not stated),-32.5% (active)
11,CC1CN(S(=O)(=O)c2oc(-c3ccc(Cl)cc3)nc2C#N)CC(C)O1 (configuration not stated),23.4%
12,C/C(=C(/c1ccccc1)c1ccc(OCC(O)CNCCN2CCOCC2)cc1)c1ccccc1 (configuration not stated),29%
13,Cc1ccc(S(=O)(=O)N2CCc3ccc(O)c4c3C2CCc2ccccc2-4)cc1 (configuration not stated),91.3%
14,C=C1C(=O)O[C@H]2[C@H]1CC/C(COC(=O)CCCCCC(=O)OC/C1=C/CC[C@@]3(C)O[C@H]3[C@H]3OC(=O)C(=C)[C@@H]3CC1)=C\CC[C@@]1(C)O[C@@H]21,-30% (active)
15,CC(C)(C)c1cc(-c2nc3ccc(N4CCN(CCO)CC4)cc3[nH]2)cc(C(C)(C)C)c1O,63.5%
16,N#Cc1ccc(-c2ccc(COc3ccc(CC4SC(=O)NC4=O)cc3)cc2)cc1 (configuration not stated),70.5%
17,Cc1ccc(-c2cc(-c3ccccc3C)[nH]c(=O)c2C#N)s1,80.4%
18,CC1C=CC(OC(=O)C(C)(O)CCC(O)(C(=O)OC2CC(O)C(C(C)C)CC2(C)O)C(C)C)(C(C)C)CC1 (configuration not stated),-50.8% [4.63 µM] (active)
19,Cc1nn(-c2ccccc2)c2nc3nc4c(c(N)c3c(-c3ccc(Cl)cc3)c12)CCC4,102%

row,Compound,growth
1,NS(=O)(=O)c1ccc(N2N=C(c3ccc(-c4ccccc4)cc3)CC2c2ccc(Cl)cc2)cc1 (configuration not stated),86.5%
2,NC(N)=N/N=C/c1ccc(-c2ccc(-c3cc(Cl)cc(Cl)c3)s2)cc1,24.9%
3,CCOC(=O)c1cnn(CC(C)O)c1NC(=O)NCc1ccccc1C(F)(F)F (configuration not stated),58%
4,O=C1OCC2=C1C(c1ccccc1)c1cc3c(cc1N2CCO)OCCO3 (configuration not stated),-14.1% (active)
5,Cn1cc(-c2csc(-c3cn(C)c4ccc(Br)cc34)n2)c2cnccc21,-58.4% (active)
6,COc1cccc(/C=C/c2c(C(=O)O)cccc2[N+](=O)[O-])c1OC,97.4%
7,COc1ccc(-c2cc(/C=C/C(=O)c3ccc(OC)c(OC)c3)[nH]n2)cc1,-43.7% (active)
8,COc1ccc2c(c1)C(C)Cc1c(Cl)nc(C)nc1N2C (configuration not stated),11.3%
9,CC(C)c1ccc(C(=O)Nc2nc3ccc(O)c(CN(C)C)c3s2)cc1,76.8%
10,O=C(N/N=C/c1ccc(O)cc1O)c1cccnc1,-17.2% (active)
11,CC1=CC(=O)N(c2cccc3c(N4C(=O)C=C(C)C4=O)cccc23)C1=O,-1.53% (active)
12,CCOC(=O)c1cnn(CC(O)CC)c1NC(=O)NCc1ccccc1C(F)(F)F (configuration not stated),76.4%
13,COc1cccc(-c2nc3sccn3c2-c2ccnc(NCCNS(=O)(=O)c3ccccc3)n2)c1,69.9%
14,CN(C)c1ccc(O)c2c1CC1CC3C(N(C)C)C(=O)C(C(N)=O)=C(O)C3(O)C(=O)C1=C2O (configuration not stated),51.3%
15,COc1cc(-c2nc3ccccc3s2)ccc1OCc1nc2n(n1)S(=O)(=O)c1ccccc1N2c1ccccc1,16.2%
16,Cc1ccc2c(c1)c(-c1nc(-c3c[nH]c4ncccc34)cs1)cn2C,84.1%
17,CCCCCCCCCCCCCC[N+](C)(C)CCCCCCCCCCCCCC,46.6%
18,COc1ccc(C(=S)N2CCN(c3ccc(Cl)cc3)CC2)cc1,89.7%

# Reference: PubChem BioAssay (NCI)
